Compounds with a hit are over-represented: about 7.2% of the library has one in this group of screens.
VLA-4 inh = inhibition in a human VLA-4 binding assay | P13612 | VLA-4 expressing cells, ligand binding flow cytometry | inhibition, % (about 7 µM as worked out from the volumes in the protocol) | AID 2557 | 0.2% of 330,000 active; in the data active means inhibition above about 50%
Target sequence (P13612 whole entry, looked up): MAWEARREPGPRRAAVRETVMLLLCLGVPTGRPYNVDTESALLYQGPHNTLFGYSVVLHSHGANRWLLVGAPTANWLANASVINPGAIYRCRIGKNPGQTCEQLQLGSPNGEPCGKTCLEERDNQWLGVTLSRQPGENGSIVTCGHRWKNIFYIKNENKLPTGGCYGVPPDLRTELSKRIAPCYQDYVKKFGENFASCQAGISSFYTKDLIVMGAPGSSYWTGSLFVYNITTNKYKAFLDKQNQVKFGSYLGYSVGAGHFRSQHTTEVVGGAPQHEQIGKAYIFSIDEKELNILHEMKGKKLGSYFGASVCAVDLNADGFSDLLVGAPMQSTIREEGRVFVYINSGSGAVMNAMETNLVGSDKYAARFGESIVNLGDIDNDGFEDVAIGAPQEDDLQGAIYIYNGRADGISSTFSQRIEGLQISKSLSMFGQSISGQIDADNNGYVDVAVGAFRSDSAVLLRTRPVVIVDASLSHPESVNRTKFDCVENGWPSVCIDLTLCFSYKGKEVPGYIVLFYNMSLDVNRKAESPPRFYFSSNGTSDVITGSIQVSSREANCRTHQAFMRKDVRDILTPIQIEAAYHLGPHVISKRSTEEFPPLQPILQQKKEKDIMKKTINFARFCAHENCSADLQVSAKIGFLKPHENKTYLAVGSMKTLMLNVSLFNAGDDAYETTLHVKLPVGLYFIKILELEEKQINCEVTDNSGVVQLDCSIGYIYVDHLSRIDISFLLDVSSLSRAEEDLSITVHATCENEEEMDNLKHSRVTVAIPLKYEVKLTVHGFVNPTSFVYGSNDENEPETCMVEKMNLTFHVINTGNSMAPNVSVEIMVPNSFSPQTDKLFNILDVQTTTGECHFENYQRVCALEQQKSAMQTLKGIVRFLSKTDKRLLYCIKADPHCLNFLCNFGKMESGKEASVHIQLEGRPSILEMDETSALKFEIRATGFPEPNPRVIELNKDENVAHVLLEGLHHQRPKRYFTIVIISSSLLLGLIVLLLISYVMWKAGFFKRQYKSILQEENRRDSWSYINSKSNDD
ALR H2O2 inh = human ALR oxidase inhibition via reduced H2O2 | P55789 | purified ALR, DTT oxidation, H2O2 HRP-luminol luminescence | inhibition, % (no concentration beside the values) | 3.8% of 290,000 active | AID 485317;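 active means mean replicate inhibition above about 79%, with every replicate also reaching it, limit read from the data; inconclusive means only one of the two criteria met; inactive means mean below limit and not every replicate reaching it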
Mot1-301 SUMO = inhibitors of SUMOylation pathway: yeast Mot1-301 growth rescue | S. cerevisiae Mot1-301 growth rescue, ATP luminescence, 38.5C; percent above DMSO median, 100 means doubled | growth rescue, % at 18.8 µM | 1% of 320,000 active;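 active means every valid replicate shows activation above 250% relative to neutral control wells; inactive means the rest, any valid replicate at or below 250%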
AHR act = human AHR activation | AHR-responsive luciferase reporter cells, luminescence | AID 2796 | activation, % at 5 µM | P35869 | 2.5% of 320,000 active; in the data active means activation above about 47%
Bfl-1 A1 inh = inhibitors of the anti-apoptotic protein A1, read as caspase activation; 0.066% of 330,000 active; MEF A1-2A-BIM cells, Caspase-Glo 3/7 luminescence, 3 h; percent of clofoctol response, vehicle zero; caspase activation, % (test concentration not listed); AID 2462;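 active means over half of replicate activation scores above 10%, or exactly half above 10 with the replicate mean above 10; inconclusive means replicate mean below 10 yet half the replicates above 10; inactive means over half of replicates below 10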
Efflux pump inh = blocks antifungal efflux pumps in multiplex yeast assay. S. cerevisiae Candida pump triplex, Nile Red efflux. inhibition, % at 10 µM. 0.44% of 330,000 active. AID 485275;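 active means plate passing quality check with inhibition over a set limit, or well fluorescence over plate mean plus 4 SD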;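 further: Nile Red retained in pooled yeast measured as flow cytometry median fluorescence; higher means more Nile Red kept so more efflux inhibition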
Large screens that a line does not name were inactive.

O=C(CSCc1cc(=O)n2ccsc2n1)Nc1ccccc1	ALR H2O2 inh 99
Cc1ccsc1C(=O)Nc1ccccc1N1CCCC1	ALR H2O2 inh 99
N/C(=N\OC(=O)c1cc([N+](=O)[O-])ccc1Cl)c1ccccn1	none
CC(=O)C1=C(O)C(=O)N(c2cccc(Br)c2)C1c1ccc(Br)cc1 (stereo not given)	none
CCCC(=O)Nc1ccc(NCc2ccc(C)s2)cc1	ALR H2O2 inh 91
COc1ccc(/C=N\NC(=O)c2ccc(=O)[nH]n2)cc1O	ALR H2O2 inh 99.5
CC(/C=N/n1c(-c2cc(C)[nH]n2)n[nH]c1=S)=C\c1ccco1	ALR H2O2 inh 97.6
COc1ccc2nc(Nc3sc4c(c3C(N)=O)CCCC4)sc2c1	none
O=C(Nc1ccc(-c2csc(Nc3cccc(C(F)(F)F)c3)n2)cc1)c1ccccc1	AHR act 78.1
O=C(Cn1cnc2ccccc21)N/N=C/c1ccc([N+](=O)[O-])cc1	AHR act 48.7
NNC(=S)Nc1ccc(S(=O)(=O)N2CCOCC2)cc1	ALR H2O2 inh 98
C/C(=N/NS(=O)(=O)c1ccc(F)cc1)c1ccc(NC(=O)c2ccc(C)o2)cc1	none
Cc1ccc(S(=O)(=O)N2CCCCC2)cc1C(=O)NCCN1CCOCC1	none
CC1Cc2nc(SCC(=O)N3CCOCC3)n(C)c(=O)c2S1 (stereo not given)	none
COC(=O)c1cc(NS(=O)(=O)c2ccc(C(C)C)cc2)ccc1N1CCOCC1	Mot1-301 SUMO 314
CC1CCCC(N2CCN(S(=O)(=O)c3ccccc3)CC2)C1 (stereo not given)	none
CCC(C(=O)Nc1ccc(C(=O)Nc2ccccc2C(=O)O)cc1)c1ccccc1 (stereo not given)	ALR H2O2 inh 79.4 (no result: AHR act)
CCC(=O)Nc1ccc(OCc2nc3ccccc3s2)cc1	AHR act 58
CCCN1C=CC(=CC=C(C#N)C#N)C=C1	ALR H2O2 inh 99
Cc1cccc(C(=O)NC2CC3CCCC(C2)N3C(=O)Nc2ccccc2)c1 (stereo not given)	none
O=C(CC1SC(=O)N(c2ccccc2)C1=O)Nc1ccccc1 (stereo not given)	ALR H2O2 inh 98
CN1CCN(/N=C/c2nc(-c3ccccc3Cl)n3ccccc23)CC1	ALR H2O2 inh 98
Oc1ccc(N=Nc2ccccc2)o1	Mot1-301 SUMO 313
CCCCS(=O)(=O)/C=C\C1C2C=CC(C2)C1S(=O)(=O)CCCC (stereo not given)	none
CC(OC(=O)c1ccc(NS(=O)(=O)c2cccs2)cc1)C(=O)N(C)C1CCCCC1 (stereo not given)	none
CC(=O)c1cccc(Oc2cc(NN3CCCCC3)c([N+](=O)[O-])cc2[N+](=O)[O-])c1	ALR H2O2 inh 93
Cc1ccccc1NCC(=O)N/N=C\c1ccc2c(c1)OCO2	ALR H2O2 inh 93.7
Cc1cccc(-c2nc3sc(C)cc3c(=O)o2)c1	ALR H2O2 inh 97.3
COc1cc(OC)c(OC)cc1/C=N/NC(=S)NCC1CCCO1 (stereo not given)	none
COc1cc(/C=N/NC(=O)c2ccc3c(c2)OCO3)ccc1O	ALR H2O2 inh 99 (no result: AHR act)
C=CCNC(=O)c1ccccc1NC(=O)c1ccccc1C	none
Cn1nc(C(=O)OCC(=O)Nc2ccc(C(N)=O)cc2)c2ccccc2c1=O	none
O=C(CCS(=O)(=O)Cc1ccccc1)N1CCN(c2ccc([N+](=O)[O-])cc2)CC1	none
COc1ccccc1C(O)(C(=O)NNc1cccc(C)c1)c1ccccc1OC	ALR H2O2 inh 95
CC(=N\Nc1ccccc1)/C(=N/O)C(=O)Nc1ccccc1	ALR H2O2 inh 97.4
CCCCN(C)CCCNC(=O)CS(=O)Cc1nc(-c2ccc(OC)c(OC)c2)oc1C (stereo not given)	ALR H2O2 inh 100
Cc1ccc(NC(=O)CSc2nnc(C)c(=O)n2N)cc1	none
Cc1ccc2nc(N(CCN(C)C)C(=O)c3cc(Cl)sc3Cl)sc2c1	ALR H2O2 inh 96
O=S(=O)(Nc1ccc(N2CCOCC2)cc1)c1ccccc1	ALR H2O2 inh 99
COc1ccc(C(=O)Nc2nnc(C(F)(F)F)s2)cc1	AHR act 59
COc1ccc(-c2nnc3n2N=C(C)CS3)cc1	none (no result: Mot1-301 SUMO)
COC(=O)c1cc(NCc2c(F)cccc2Cl)ccc1N1CCOCC1	ALR H2O2 inh 99
Cc1ccc(S(=O)(=O)N2CC=C(C(=O)NC3CC3)CC2)cc1	none
O=C(O)CNS(=O)(=O)c1ccc2c(c1)Cc1cc(S(=O)(=O)NCC(=O)O)ccc1-2	none
COC(=O)CSc1nc2nc(-c3cccs3)cc(C(F)(F)F)c2c(=O)[nH]1	none (no result: ALR H2O2 inh)
O=C(O)c1cccc(N/N=C/c2cc(Br)cc(Br)c2O)c1	ALR H2O2 inh 98.4
Cc1ccc(C(=O)Nn2cnc3scc(-c4cccs4)c3c2=O)c(O)c1	AHR act 60
Cc1ccc(NC2CCCN(C(=O)c3ccccc3-c3ncc[nH]3)C2)cc1C (stereo not given)	ALR H2O2 inh 99
Cc1ccc(S(=O)(=O)N(Cc2cc3cc4c(cc3[nH]c2=O)OCCO4)CC2CCCO2)cc1 (stereo not given)	Mot1-301 SUMO 332
Cc1ccc2nc(NC(=O)c3cccs3)sc2c1	AHR act 63.8
C=CCNC(=O)CC(C)C(CCCCC)C(=O)O (stereo not given)	none
CC(=O)NC12CC3CC(C1)CC(C(=O)Nc1nc4ccc(F)cc4s1)(C3)C2	ALR H2O2 inh 86.2
O=C(/C=C/c1ccc(O)c([N+](=O)[O-])c1)c1ccc2ccccc2c1	none
O=C(COc1ccccc1)NCC(=O)N1CCCCCC1	none
CC1CCN(c2ccc(NC(=O)Cn3c(=O)oc4ccccc43)cc2)CC1	none
Cc1ccc(SCc2noc(C(=O)NC(C)C)c2C(=O)O)cc1C	ALR H2O2 inh 95.7 (no result: VLA-4 inh, Efflux pump inh)
O=C(O)c1ccc(CSc2nc3ccccc3c(=O)n2-c2ccccc2)cc1	none (no result: ALR H2O2 inh)
O=C(Nc1cccc(-c2csc(Nc3ccccc3)n2)c1)c1ccccc1	AHR act 71.1
CC(C)Oc1ccccc1/C=N/NC(=O)C1CC1	none
Cc1ccc(NC2CCCN(C(=O)CCN3CCOCC3)C2)cc1C (stereo not given)	ALR H2O2 inh 98.6
Cc1ccc(-c2nc(CSCC(=O)NCC3CCCO3)c(C)o2)cc1 (stereo not given)	ALR H2O2 inh 95
Cc1[nH]c2ccccc2c1C(=O)C(C)OC(=O)c1ccc(NC(=O)CC#N)cc1 (stereo not given)	ALR H2O2 inh 99.8
Cn1cnnc1Sc1nc2ccccc2nc1NS(=O)(=O)c1ccccc1	none
COc1ccc(NC(=O)COC(=O)Cc2ccccc2[N+](=O)[O-])cc1OC	none
COc1cc(OC)cc(-c2cc(N)n(S(=O)(=O)c3cccc4nsnc34)n2)c1	AHR act 55
COc1ccc(N2CCN(S(=O)(=O)c3c(C(=O)N4CCOCC4)c(C)n(C)c3C)CC2)cc1	none
Cc1ccc(NC(=O)CC2SC(=O)N(c3ccccc3)C2=O)cc1 (stereo not given)	ALR H2O2 inh 98
O=S(=O)(Nc1ccc(N2CCCCC2)cc1)c1ccccc1	none

Screening results as filed in PubChem BioAssay.
